The values below come from PubChem BioAssay (NCI).

Each structure is given as a SMILES string. This is part of a sample that, as a whole, favours compounds with a hit. Of some 83,000 tested, about 20% had one in any assay.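 Growth was measured after 48 h exposure to one concentration of compound in 96-well plates. Values under 10 count as active.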 The source made the active and inactive calls.

The test concerns SK-MEL-28 melanoma. Kind of test: NCI-60 one-dose screen, 48 h (100 = growth as untreated, 0 = no growth, -100 = all killed). The settings on record: 10 µM unless noted.
Take `NS(=O)(=O)c1ccc(-n2nc(-c3ccc(Cl)cc3)ccc2=O)cc1`: the growth was 90.3% (inactive).

Consider `Nc1nc(Cl)cc(NCCCCNc2cc(Cl)nc(N)n2)n1`, for which the growth is 118% (inactive).

Take `Fc1ccc(/C=N/n2c(-c3cc(Cl)cc(Cl)c3Cl)nn(CNc3ccc(Cl)nn3)c2=S)cc1`: the growth is 108% (inactive). Then `COc1cc(-c2nc3ccccc3s2)ccc1OCc1nc2n(n1)S(=O)(=O)c1ccccc1N2C`, with 103% (inactive). Next, `Cc1c(Cl)ccc2c(C(=O)Cl)cc(-c3ccccc3)nc12`: 103% (inactive); `CN1CCN(Cn2nc(-c3cc(Cl)cc(Cl)c3Cl)n(/N=C/c3ccc(Cl)cc3)c2=S)CC1`: 111% (inactive); `COc1cc2nc(C(=O)N3CCCCC3)cc(Nc3ccccc3)c2cc1OC`: 110% (inactive). Then `COc1ccccc1N1CCN(CC(O)COc2c(Br)c(Br)c(Br)c3c2OC(C)(C)C3)CC1` (centres undefined), with 90.4% (inactive).

Turning to `COc1cc(Cn2cc3c(c2)-c2onc(CO)c2CC3)cc(OC)c1OC`, the growth is 93.7% (inactive). On to `CN1CCN(C(=O)/C=C/c2ccc([N+](=O)[O-])o2)CC1`, for which the growth was 35.8% (inactive).

In the case of `CC(C)C1(C(C)C)NC(=O)NC1=O`, the growth was 95.9% (inactive).

For the molecule `COc1cc(/C=C/C(=O)c2c(C)n([O-])c3cc(C)c(C)cc3[n+]2=O)cc(OC)c1OC`, the growth is 72.9% (inactive).

Consider `COc1cc(/C=C\c2cc(/C=C\c3ccc(O)c(OC)c3)n(C(=O)CNc3ccccc3OC)n2)ccc1O`, for which the growth is 70% (inactive). Then `OCc1cn(-c2ccc(Cl)cc2)nc1-c1ccc(O)cc1`, with 108% (inactive); and `CCc1c2cc(Cl)ccc2n2cc(Cc3ccccc3)[nH]c(=O)c12`, with 107% (inactive); and `Nc1ncnc2c1ccn2-c1cccc(NC(=O)c2cccc(C(F)(F)F)c2)c1`, with 85.1% (inactive). Then `COc1ccc(Cl)cc1NC(=O)c1cc2c([nH]1)-c1nc(NC(=O)C(C)(C)C)sc1CC2`, with 94.2% (inactive).

As for `COc1ccc(-c2coc3c(CO)c(O)ccc3c2=O)cc1`, the growth was 88.8% (inactive). Next, `CC(=O)c1cc2c(c(O)c1C)C(=O)C(=O)c1c(O)cccc1-2`: -87.2% (active). Then `O=C(Cn1c2ccccc2c2ccncc21)N/N=C\c1ccc2ccccc2c1`, with 58.3% (inactive).

For the molecule `OC(COc1ccccc1Cl)CN1CCN(c2ccc(Cl)cc2)CC1` (centres undefined), the growth was 103% (inactive). Next, `O=C(Nc1ccc(-n2ccc3c(NC(=O)c4ccccc4)nccc32)cc1)c1cccc(C(F)(F)F)c1`: 48.1% (inactive); `Cc1cc(N2CCOCC2)nc(N(CCNc2ccnc3cc(Cl)ccc23)Cc2ccco2)n1`: 52.4% (inactive). Next, `CCCCC(=O)Nc1nc2ccc(SCCC)cc2s1`: 64.8% (inactive); `COc1cc2ncnc(Oc3ccc(NC(=O)Nc4ccc(CN5CCOCC5)c(C(F)(F)F)c4)c4ccccc34)c2cc1OC`: 2.47% (active). Turning to `FC(F)(F)c1cccc([Si](F)(c2cccc(C(F)(F)F)c2)c2cccc(C(F)(F)F)c2)c1`, the growth was 85.8% (inactive). For `O=C(O)c1cccc(S(=O)(=O)c2ccccc2)c1`, the growth was 98.9% (inactive). Next, `C=C1C(=O)O[C@H]2[C@H]1CC/C(COC(=O)CCCC(=O)OC/C1=C/CC[C@@]3(C)O[C@H]3[C@H]3OC(=O)C(=C)[C@@H]3CC1)=C\CC[C@@]1(C)O[C@@H]21`: 8.77% (active); `Cc1c(F)cccc1NC(=O)c1sc2nc3c(cc2c1N)CCCCC3`: 68.7% (inactive).

As for `O=C(Nc1cccc([N+](=O)[O-])c1)Nc1cccc([N+](=O)[O-])c1`, the growth was 60.3% (inactive). Then `O=C(N/N=C1\SCC(=O)N1c1ccccc1)c1cc(-c2cc3ccccc3o2)nn1-c1ccccc1`, with 110% (inactive); and `COc1cc(-c2nc(N)n(CC(=O)Nc3ccc(/C(C)=N\O)cc3)n2)cc(OC)c1OC`, with 94.2% (inactive); and `O=C(Cn1c2ccccc2c2ccncc21)N/N=C/c1c[nH]c2ccccc12`, with 56.5% (inactive). Then `CCCN1C(=O)CSC1=Nc1ccc2cc3ccc(N=C4SCC(=O)N4CCC)cc3nc2c1`, with 86.5% (inactive); and `CCc1cccc(C)c1NC(=O)c1sc2nc3c(cc2c1N)CCCCC3`, with 67.6% (inactive). Regarding `NC(=S)NNC1CCCCC1`, the growth was 111% (inactive). Next, `CC(C)(C)C(=O)Nc1nc2c(s1)CCc1ccn(S(=O)(=O)c3ccccc3)c1-2`: 101% (inactive). Then `Nc1ncnc2c1c(-c1ccc(Oc3ccccc3)cc1)nn2C[C@@H]1SSC[C@H]1O`, with 31.4% (inactive); and `Cc1ccc[n+](CC(=O)c2cccc3ccccc23)c1`, with 105% (inactive).
